# High-throughput results deposited in PubChem by National Center for Advancing Translational Sciences (NCATS).
# Rows were chosen to be rich in hits. Some 7.5% of all compounds tested hit in one or more screens of this group.
# SMN2 splice up – qHTS Assay for Enhancers of SMN2 Splice Variant Expression | AID 1458, 2008 | HEK293 SMN2-luciferase splicing reporter, luminescence, 30-36 h | Potency, µM (top dose mostly 46.1 µM), for the others: at the highest dose activity change, positive = activation, actives largely listed as activators | hit rate 2.8% among 210,000; further: % of control where 0% means no effect; nearly all actives have a fitted effect of over 55% in size
#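 qHTS luciferase splicing reporter: luminescence rises when SMN2 exon 7 is included in transfected HEK293 cells. Compound exposure lasted 30-36 h at 37C, with 4.5 mM final sodium butyrate as control, followed by a ONE-Glo read.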
# FLuc counter – qHTS profiling assay for firefly luciferase inhibitor/activator using purifed enzyme and Km concentrations of substrates (counterscreen for miR-21 project) | Luciferin 4-monooxygenase (Photinus pyralis), P08659 | purified FLuc, Km substrates, luminescence inhibition | Potency, µM (doses to about 57.5 µM), inactives show at the top dose activity change, negative = inhibition, usual class: inhibitors | hit rate 6.9% among 360,000;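 further: plate controls were vehicle for no effect and reference inhibitor for full effect; nearly all actives have a fitted effect of over 55% in size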
# Target sequence (P08659 whole entry, looked up): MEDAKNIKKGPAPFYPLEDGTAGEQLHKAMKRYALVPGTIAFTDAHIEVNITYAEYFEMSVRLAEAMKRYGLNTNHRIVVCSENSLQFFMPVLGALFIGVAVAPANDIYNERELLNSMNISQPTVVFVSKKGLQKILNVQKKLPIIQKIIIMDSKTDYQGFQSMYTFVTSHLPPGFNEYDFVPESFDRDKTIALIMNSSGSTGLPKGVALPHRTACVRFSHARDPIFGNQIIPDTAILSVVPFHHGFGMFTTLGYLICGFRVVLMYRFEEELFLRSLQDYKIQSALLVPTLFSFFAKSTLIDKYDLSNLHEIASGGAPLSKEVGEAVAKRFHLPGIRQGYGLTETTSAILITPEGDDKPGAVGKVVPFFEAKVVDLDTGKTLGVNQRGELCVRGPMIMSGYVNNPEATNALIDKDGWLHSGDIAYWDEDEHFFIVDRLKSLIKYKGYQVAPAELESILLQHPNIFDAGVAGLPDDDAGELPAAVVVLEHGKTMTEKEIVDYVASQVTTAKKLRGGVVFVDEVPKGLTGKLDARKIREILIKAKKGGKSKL
#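 Biochemical qHTS of compounds, final roughly 60 µM downward over six points, against 10 nM purified firefly luciferase using Km concentrations of substrates (10 uM D-luciferin, 10 uM ATP) in Tris acetate pH 7.5 buffer; luminescence output.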
# NPC1 prom act – qHTS Assay for NPC1 Promoter Activators; hit rate 2.4% among 320,000; Huh7 NPC1 promoter luciferase reporter, 24 h; AID 485313, 2010; Potency, µM (highest dose often 9.22 µM), without a hit: at the top dose activation, most hits filed as activators; further: % of control where 0% means no effect; nearly all actives have a fitted effect of over 60% in size
#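 NPC1 promoter–luciferase Huh7 cells; 24 h compound; luminescence.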
# ELG1 genotox – qHTS screen for small molecules that induce genotoxicity in human embryonic kidney (HEK293T) cells expressing luciferase-tagged ELG1. HEK293T ELG1-luciferase reporter, luminescence, 16 h. Potency, µM (top dose mostly 46 µM), for the others: at the highest dose activity change, positive = activation, most hits filed as activators. hit rate 1.3% among 330,000; further: % of control where 0% means no effect; nearly all actives have a fitted effect of over 60% in size
#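 DMSO vehicle served as control against compound-treated ELG1-luciferase HEK293T cells; exposure lasted 16 hr at 37 °C and 5% CO2, followed by ONE-Glo luminescence detection after 30 min.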
# Rab9 prom act – qHTS Assay for Rab9 Promoter Activators. Huh7 Rab9 promoter-luciferase reporter, luminescence, 24 h. Potency, µM (titrated, usually from 9.22 µM), without a hit: at the top dose activation, negative = inhibition, usual class: activators. hit rate 2.8% among 320,000. AID 485297, 2010; further: % of control where 0% means no effect; nearly all actives have a fitted effect of over 60% in size
#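 Cell-based reporter: Huh7 stable for Rab9 promoter-driven luciferase, plated in reduced-serum medium with 10% FBS at 1500 cells/well, compound-treated 24 h at 37 °C, luminescence read after 10 min reagent.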
# * = called active by the depositor; ? = inconclusive; / = not tested or not shown; [ ] = another dose, or the depositor's remark. The call rests on the fitted dose curve; in most records, active means well fitted curve in the direction sought with a large enough effect; inconclusive means small, poorly fitted or top-dose-only effect, or another doubt; inactive means no such curve, though single readings can be large; an effect the other way counts as inactive or inconclusive. Potency means the concentration at half of the fitted maximal effect.
SMILES,SMN2 splice up,FLuc counter,NPC1 prom act,ELG1 genotox,Rab9 prom act
COc1ccc(C(=O)NCCSc2ccccc2)cc1OC,14.1µM*,?,?,?,?
Cc1nn(-c2ccc(F)cc2)c(Cl)c1/C=N/NC(=O)c1cccs1,?,?,?,17.4%,2µM*
CCN(CC)CCCNC(=S)Nc1ccc(Br)cc1,/,10.7µM*,?,23.1µM*,?
O=C(NCc1cccnc1)c1cn(-c2ccccc2)nc1-c1ccccc1,27.4%,21.3µM*,1.4%,-2.6%,-8.7%
COc1ccc(S(=O)(=O)Nc2ccc(-c3ccc4nncn4n3)cc2)c(OC)c1,/,2.7%,-3.6%,1.4%,-0.9%
COC(=O)c1c(C)[nH]c(C=O)c1-c1ccccc1,/,13.5µM*,27.1%,?,?
CCCn1c(C)nc2c(N3CCOCC3)nc(C)nc21,-22.6%,/,/,/,/
CNc1nnc(SCC(=O)c2cc(C)n(C3CC3)c2C)s1,/,/,?,?,3.55µM*
c1csc(-c2nnc(N3CCCCCC3)c3ccccc23)c1,/,3.01µM*,4.1%,0.5%,10.3%
COc1cccc([C@@H]2Oc3ccc(Br)cc3C(=O)[C@H]2OC(=O)NC2CCCC2)c1,-4.7%,-13.5%,0.8%,0.5%,-2.7%
COc1ccccc1N1CCN(c2ccc(-c3ccccc3)nn2)CC1,?,0.757µM*,?,?,0.282µM*
COC(=O)c1ccc(N=NN2CCOCC2)cc1,11.2µM*,16.9µM*,?,?,?
Brc1ccc(-c2nc(-c3cccnc3)no2)o1,?,16.9µM*,3.98µM*,?,2.82µM*
O=C(Nc1ccccc1Cl)OC1CCCCC1,/,23.9µM*,-1.5%,4.4%,11.0%
CC[C@@]1(C(=O)OC)N[C@H](CN(C)C(=O)c2ccc(C)cc2)[C@@H]2C(=O)N(Cc3ccccc3)C(=O)[C@@H]21,/,/,/,-2.2%,/
COC(=O)c1sc2nc(C)cc(C)c2c1N,/,?,-0.2%,7.4%,16.5%
COc1cccc(C(=O)Nc2cc3c(cc2C(C)=O)OCCO3)c1,29.4%,5.36µM*,0.1%,3.7%,-0.1%
Cn1c2ccccc2c(=O)c2ccc(C#CC3(O)CCCCC3)cc21,/,0.379µM*,0.316µM*,?,0.316µM*
CC(=O)N1CCN(c2ccc(NCc3ccc(C)s3)cc2)CC1,-12.9%,-10.9%,13.2%,-2.9%,5.9%
Cc1cccc2cc(CN(CCCO)C(=O)Nc3cccc(Cl)c3)c(=O)[nH]c12,-15.7%,21.3µM*,-2.6%,-5.7%,-8.6%
Cc1ccc(S(=O)(=O)c2nnn3c2nc(N2CCOCC2)c2sccc23)cc1C,/,0.5%,/,/,/
COC(=O)c1ccc(NC(=O)CNc2ccccc2)cc1,/,23.9µM*,27.0%,?,?
Cc1ccc(NC(=O)N2CCN(C)c3ncccc32)cc1C,-0.2%,-1.1%,/,/,/
CC(C)(C)NC(=O)c1cccc(NC(=O)c2ccco2)c1,3.3%,?,-2.8%,-0.7%,3.5%
Cn1c(=N)n(CC(=O)c2cccs2)c2ccccc21,?,10.7µM*,19.9%,?,24.0%
SMILES,SMN2 splice up,FLuc counter,NPC1 prom act,ELG1 genotox,Rab9 prom act
Cc1ccccc1CNC(=O)C1CCN(c2nnc(-n3c(C)ccc3C)s2)CC1,-3.7%,-8.0%,/,/,/
O=C(O)c1ccc(C(=O)O)c(C(=O)Nc2ccc3c(c2)Cc2ccccc2-3)c1,11.3%[9.22 µM],/,/,/,/
COc1ccc2c(=O)cc(C(=O)O)oc2c1,9.5%,0.0%,-5.1%,0.4%,0.9%
CC(C)COc1ccc(/C=C2/Sc3ccccc3C2=O)cc1,?,1.35µM*,?,?,21.9%
CCCn1c(C)nc2c(N3CCC(N4CCN(C)CC4)CC3)nc(C)nc21,10.4%,/,/,/,/
c1csc(-c2nc3ccccc3[nH]2)c1,12.6µM*,30.1µM*,?,15.0%,?
CC1Oc2ccccc2C=C1/C=N/Nc1ccc(C(=O)O)cc1 (centres undefined),/,0.536µM*,?,1.16µM*,?
O=C(OCC(=O)N1CCc2ccccc21)c1cccnc1Cl,1.8%,10.7µM*,17.8%,?,5.2%
CCOC(=O)C1CCCN(C(=O)CSCc2ccccc2)C1 (centres undefined),4.3%,?,?,13.9%,6.2%
O=C(c1ccc(C#Cc2ccccc2)o1)N1CCN(c2ccccn2)CC1,-13.7%,?,1.6%,0.9%,2.6%
CC(=O)N1CC(C)Oc2ccc(S(=O)(=O)NC(CC(=O)O)c3cc(C)ccc3C)cc21 (centres undefined),/,0.0%,-4.2%,-0.5%[9.26 µM],-3.9%
O=C(C1CCCN(S(=O)(=O)c2ccc(F)cc2)C1)N1CCCCCC1 (centres undefined),/,3.2%,-4.7%,-11.5%,7.2%
FC(F)Oc1ccc(N=C2SCC3CCCCN23)cc1 (centres undefined),/,12µM*,2µM*,?,3.55µM*
O=c1[nH]c(S)nc2sc3c(c12)CCCC3,5.3%,?,0.2%,1.2%,-2.8%
COc1cccc(-c2c(C(=O)N/N=C(\C)c3cccnc3)nnn2-c2nonc2N)c1,/,-1.5%,0.4%,-1.2%,-0.6%
CN(C)C=Nc1ccc2nn(-c3ccccc3)nc2c1,5.01µM*,5.36µM*,2.82µM*,?,1µM*
CC(=O)[C@H]1CC[C@@H]2[C@]1(C)CC=C1[C@@]23C=C[C@]2(C[C@H](O)CC[C@@]12C)[C@H](C(=O)O)[C@@H]3C(=O)O,-4.0%[9.22 µM],/,/,/,/
COc1cccc(CC(=O)OCC(=O)NCC(=O)Nc2cccc(C)c2C)c1,/,3.6%,7.4%,-2.5%,0.1%
CCc1ccc(NC(=O)Nc2cccc(OC)c2)cc1,14.1µM*,2.69µM*,2.82µM*,?,3.16µM*
CCCN1C(=O)C(=O)N(CC(=O)c2cc(C)n(C3CC3)c2C)C1=O,/,?,2.82µM*,?,1.41µM*
Cc1nc2ncccn2c1-c1csc(Nc2ccccc2)n1,19.7%,-16.0%,2.5%,9.9%,-0.2%
CCCCc1ccc(NC(=S)NCC2CCCO2)cc1 (centres undefined),-18.6%,?,9.6%,0.7%,-0.1%
CC1CCN(C(=O)Cn2cc(SCc3cccc(F)c3)c3ccccc32)CC1,/,-2.8%,/,/,/
CNc1cc(CSc2ccc(Cl)cc2)nc(C)n1,?,16.9µM*,?,18.2%,2.24µM*
O=C(Nc1ccc(Cl)c(Cl)c1)c1ccc2c(c1)OCO2,/,1.51µM*,0.794µM*,4.61µM*,0.562µM*
O=C1C[C@H]2[C@H](CO)[C@@H](OC(=O)c3ccc(-c4ccccc4)cc3)C[C@H]2O1,/,5.36µM*,?,16.2%,?
Cc1cc(C)nc(NC(=O)CSc2nc3cc(Cl)ccc3s2)n1,22.6%,?,-0.1%,1.4%,-0.5%
